Data published in the supplement of paper PMC4466140.

B1: unnamed (peptide)
chain: FPPKRKPLLRPQRSD
B2: unnamed (peptide)
chain: QPWTDQFEKLEKEVS

target: AgAbp1; experiment: SPOT peptide array binding signal intensity (averaged, normalized) (arbitrary units (background-subtracted, floor 0; scale differs between SH3 domains)); higher = stronger binding of the SH3 domain to the peptide
How it was run: (§1)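 Cellulose membranes carried synthetic 15-mer peptides with cysteines swapped for serines. These were incubated overnight at 4°C with 10 μg/ml of GST-fused SH3 domains from four yeast species in TBS-based blocking buffer. Binding signal, detected with anti-GST antibody and quantified in Genespotter, is the normalized, background-subtracted spot intensity averaged over replicates, in arbitrary units specific to each domain.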

Binder	SPOT peptide array binding signal intensity
B1	766

target: AgBbc1; experiment: as above
How it was run: as §1

Binder	SPOT peptide array binding signal intensity
B1	332

target: AgBem1-D1; experiment: as above
How it was run: as §1

Binder	SPOT peptide array binding signal intensity
B1	170

target: AgBzz1-D1; experiment: as above
How it was run: as §1

Binder	SPOT peptide array binding signal intensity
B1	59

target: AgBzz1-D2; experiment: as above
How it was run: as §1

Binder	SPOT peptide array binding signal intensity
B1	81

target: AgCyk3; experiment: as above
How it was run: as §1

Binder	SPOT peptide array binding signal intensity
B1	3.5

target: AgFus1; experiment: as above
How it was run: as §1

Binder	SPOT peptide array binding signal intensity
B1	303

target: AgHof1; experiment: as above
How it was run: as §1

Binder	SPOT peptide array binding signal intensity
B1	156

target: AgHse1; experiment: as above
How it was run: as §1

Binder	SPOT peptide array binding signal intensity
B1	294

target: AgLsb1; experiment: as above
How it was run: as §1

Binder	SPOT peptide array binding signal intensity
B1	26.5

target: AgLsb4; experiment: as above
How it was run: as §1

Binder	SPOT peptide array binding signal intensity
B1	33.5

target: AgMyo5; experiment: as above
How it was run: as §1

Binder	SPOT peptide array binding signal intensity
B1	≤ 0

target: AgNbp2; experiment: as above
How it was run: as §1

Binder	SPOT peptide array binding signal intensity
B1	590

target: AgRvs167; experiment: as above
How it was run: as §1

Binder	SPOT peptide array binding signal intensity
B1	9

target: AgSho1; experiment: as above
How it was run: as §1

Binder	SPOT peptide array binding signal intensity
B1	45

target: AgSla1-D1-D2; experiment: as above
How it was run: as §1

Binder	SPOT peptide array binding signal intensity
B1	230

target: AgSla1-D3; experiment: as above
How it was run: as §1

Binder	SPOT peptide array binding signal intensity
B1	5

target: CaAbp1-D1; experiment: as above
How it was run: as §1

Binder	SPOT peptide array binding signal intensity
B1	1450

target: CaAbp1-D2; experiment: as above
How it was run: as §1

Binder	SPOT peptide array binding signal intensity
B1	2460

target: CaBbc1; experiment: as above
How it was run: as §1

Binder	SPOT peptide array binding signal intensity
B1	793

target: CaBem1-D1; experiment: as above
How it was run: as §1

Binder	SPOT peptide array binding signal intensity
B1	934

target: CaBzz1-D1; experiment: as above
How it was run: as §1

Binder	SPOT peptide array binding signal intensity
B1	257

target: CaBzz1-D2; experiment: as above
How it was run: as §1

Binder	SPOT peptide array binding signal intensity
B1	135

target: CaCyk3; experiment: as above
How it was run: as §1

Binder	SPOT peptide array binding signal intensity
B1	292

target: CaFus1; experiment: as above
How it was run: as §1

Binder	SPOT peptide array binding signal intensity
B1	589

target: CaHof1; experiment: as above
How it was run: as §1

Binder	SPOT peptide array binding signal intensity
B1	1.25

target: CaHse1; experiment: as above
How it was run: as §1

Binder	SPOT peptide array binding signal intensity
B1	57.2

target: CaLsb1; experiment: as above
How it was run: as §1

Binder	SPOT peptide array binding signal intensity
B1	≤ 0

target: CaLsb4; experiment: as above
How it was run: as §1

Binder	SPOT peptide array binding signal intensity
B1	1020

target: CaMyo5; experiment: as above
How it was run: as §1

Binder	SPOT peptide array binding signal intensity
B1	12

target: CaNbp2; experiment: as above
How it was run: as §1

Binder	SPOT peptide array binding signal intensity
B1	371
B2	23

target: CaRvs167; experiment: as above
How it was run: as §1

Binder	SPOT peptide array binding signal intensity
B1	221
B2	1.33

target: CaRvs167-3; experiment: as above
How it was run: as §1

Binder	SPOT peptide array binding signal intensity
B1	18.5
B2	0.5

target: CaSho1; experiment: as above
How it was run: as §1

Binder	SPOT peptide array binding signal intensity
B1	245
B2	≤ 0

target: CaSla1-D1-D2; experiment: as above
How it was run: as §1

Binder	SPOT peptide array binding signal intensity
B1	872
B2	≤ 0

target: CaSla1-D3; experiment: as above
How it was run: as §1

Binder	SPOT peptide array binding signal intensity
B1	9.75
B2	≤ 0

target: ScAbp1; experiment: as above
How it was run: as §1

Binder	SPOT peptide array binding signal intensity
B1	598
B2	1

target: ScBbc1; experiment: as above
How it was run: as §1

Binder	SPOT peptide array binding signal intensity
B1	294
B2	4.75

target: ScBem1-D1; experiment: as above
How it was run: as §1

Binder	SPOT peptide array binding signal intensity
B1	87
B2	≤ 0

target: ScBzz1-D1; experiment: as above
How it was run: as §1

Binder	SPOT peptide array binding signal intensity
B1	10.5
B2	21

target: ScBzz1-D2; experiment: as above
How it was run: as §1

Binder	SPOT peptide array binding signal intensity
B1	50
B2	11

target: ScCyk3; experiment: as above
How it was run: as §1

Binder	SPOT peptide array binding signal intensity
B1	38
B2	≤ 0

target: ScFus1; experiment: as above
How it was run: as §1

Binder	SPOT peptide array binding signal intensity
B1	138
B2	≤ 0

target: ScHof1; experiment: as above
How it was run: as §1

Binder	SPOT peptide array binding signal intensity
B1	0.25
B2	≤ 0

target: ScHse1; experiment: as above
How it was run: as §1

Binder	SPOT peptide array binding signal intensity
B1	1190
B2	67

target: ScLsb1; experiment: as above
How it was run: as §1

Binder	SPOT peptide array binding signal intensity
B1	27.8
B2	≤ 0

target: ScLsb2; experiment: as above
How it was run: as §1

Binder	SPOT peptide array binding signal intensity
B1	30
B2	≤ 0

target: ScLsb3; experiment: as above
How it was run: as §1

Binder	SPOT peptide array binding signal intensity
B1	2030
B2	≤ 0

target: ScLsb4; experiment: as above
How it was run: as §1

Binder	SPOT peptide array binding signal intensity
B1	71
B2	3

target: ScMyo3; experiment: as above
How it was run: as §1

Binder	SPOT peptide array binding signal intensity
B1	7.75
B2	0.5

target: ScMyo5; experiment: as above
How it was run: as §1

Binder	SPOT peptide array binding signal intensity
B1	2.75
B2	0.75

target: ScNbp2; experiment: as above
How it was run: as §1

Binder	SPOT peptide array binding signal intensity
B1	761
B2	≤ 0

target: ScPex13; experiment: as above
How it was run: as §1

Binder	SPOT peptide array binding signal intensity
B1	52.5
B2	181

target: ScRvs167; experiment: as above
How it was run: as §1

Binder	SPOT peptide array binding signal intensity
B1	410
B2	1

target: ScSho1; experiment: as above
How it was run: as §1

Binder	SPOT peptide array binding signal intensity
B1	1040
B2	≤ 0

target: ScSla1-D1-D2; experiment: as above
How it was run: as §1

Binder	SPOT peptide array binding signal intensity
B1	1030
B2	≤ 0

target: ScSla1-D3; experiment: as above
How it was run: as §1

Binder	SPOT peptide array binding signal intensity
B1	16
B2	16.2

target: SpAbp1-D1; experiment: as above
How it was run: as §1

Binder	SPOT peptide array binding signal intensity
B1	874
B2	≤ 0

target: SpBbc1; experiment: as above
How it was run: as §1

Binder	SPOT peptide array binding signal intensity
B1	37
B2	1.5

target: SpBzz1-D1; experiment: as above
How it was run: as §1

Binder	SPOT peptide array binding signal intensity
B1	444
B2	≤ 0

target: SpBzz1-D2; experiment: as above
How it was run: as §1

Binder	SPOT peptide array binding signal intensity
B1	0.5
B2	≤ 0

target: SpCyk3; experiment: as above
How it was run: as §1

Binder	SPOT peptide array binding signal intensity
B1	5
B2	≤ 0

target: SpHof1; experiment: as above
How it was run: as §1

Binder	SPOT peptide array binding signal intensity
B1	182
B2	≤ 0

target: SpHof1-2; experiment: as above
How it was run: as §1

Binder	SPOT peptide array binding signal intensity
B1	16.8
B2	≤ 0

target: SpHof1-3; experiment: as above
How it was run: as §1

Binder	SPOT peptide array binding signal intensity
B1	285
B2	≤ 0

target: SpHse1; experiment: as above
How it was run: as §1

Binder	SPOT peptide array binding signal intensity
B1	326
B2	15.5

target: SpLsb1; experiment: as above
How it was run: as §1

Binder	SPOT peptide array binding signal intensity
B1	153
B2	≤ 0

target: SpLsb4; experiment: as above
How it was run: as §1

Binder	SPOT peptide array binding signal intensity
B1	1630
B2	≤ 0

target: SpMyo1; experiment: as above
How it was run: as §1

Binder	SPOT peptide array binding signal intensity
B1	22.8
B2	≤ 0

target: SpNbp2; experiment: as above
How it was run: as §1

Binder	SPOT peptide array binding signal intensity
B1	286
B2	≤ 0

target: SpPex13; experiment: as above
How it was run: as §1

Binder	SPOT peptide array binding signal intensity
B1	26
B2	≤ 0

target: SpRvs167; experiment: as above
How it was run: as §1

Binder	SPOT peptide array binding signal intensity
B1	536
B2	≤ 0

target: SpSla1-D1-D2; experiment: as above
How it was run: as §1

Binder	SPOT peptide array binding signal intensity
B1	2
B2	3

target: SpSla1-D3; experiment: as above
How it was run: as §1

Binder	SPOT peptide array binding signal intensity
B1	3
B2	≤ 0
